Reference: PubChem BioAssay AID2490 (National Center for Advancing Translational Sciences (NCATS), 2010)
The source made the active and inactive calls. Calls follow the shape of the full dose curve.

What follows are compounds tested against Thyroid hormone receptor beta (Homo sapiens) (UniProt P10828) (assay: Secondary Confirmation Assay for Inhibitors of the Interaction of Thyroid Hormone Receptor and Steroid Receptor Coregulator 2, Texas Red Fluoroprobe). Conditions: TRb LBD / Texas Red SRC2 peptide fluorescence polarization.
Text: NIH Molecular Libraries Probe Production Network [MLPCN] NIH Chemical Genomics Center [NCGC] MLPCN Grant: DK058080 Assay Provider: R. Kip Guy, St. Jude Children's Research Hospital NCGC Assay Overview: Thyroid receptor (TR) regulates many homeostatic processes including basal metabolism, cardiovascular function, body weight, and lipid trafficking. TR modulators are potential therapeutics for obesity and hyperlipidemias but current thyroid analogs have undesirable side effects, particularly cardiac stimulation. To identify inhibitors that specifically prevent the interaction of TR with the steroid receptor coregulator 2 (SRC2), a fluorescence polarization assay was screened (Arnold et al., 2006). This assay detects the interaction of the ligand-binding domain of human TRb with a Texas Red labeled SRC2 peptide, corresponding to a 20 amino acid region of the nuclear receptor interaction domain. Small molecule inhibitors that block the interaction of TR and SRC2 are detected by a decrease in fluorescence polarization.
NCGC Assay Protocol Summary: Twenty uL/well 0.6 uM TRb and 20 nM Texas Red labeled SRC2-2 in protein buffer (20mM Tris hydrochloride, pH 7.4, 100mM NaCl, 10% glycerol, 1mM EDTA, 0.01% NP-40, 1mM DTT, 1uM T3 and 4% DMSO) was dispensed into black solid 384-well plates (Costar 3710) using a Biomek FX (Beckman Coulter) liquid handling system. Following transfer of 260 nL compound (ranging from 7 nM to 130 uM), the plates were incubated 3 hr at ambient temperature. The plates were read by an Envision (Perkin Elmer) to detect fluorescence polarization of SRC2 Texas Red (555 nm excitation and 632 nm emission). Arnold, L. A.; Estebanez-Perpina, E.; Togashi, M.; Shelat, A.; Ocasio, C. A.; McReynolds, A. C.; Nguyen, P.; Baxter, J. D.; Fletterick, R. J.; Webb, P.; Guy, R. K. A high-throughput screening method to identify small molecule inhibitors of thyroid hormone receptor coactivator binding. Sci STKE 2006, p 13.

Sequence of Thyroid hormone receptor beta (Homo sapiens) (P10828 whole entry, looked up, the tested form may be a part): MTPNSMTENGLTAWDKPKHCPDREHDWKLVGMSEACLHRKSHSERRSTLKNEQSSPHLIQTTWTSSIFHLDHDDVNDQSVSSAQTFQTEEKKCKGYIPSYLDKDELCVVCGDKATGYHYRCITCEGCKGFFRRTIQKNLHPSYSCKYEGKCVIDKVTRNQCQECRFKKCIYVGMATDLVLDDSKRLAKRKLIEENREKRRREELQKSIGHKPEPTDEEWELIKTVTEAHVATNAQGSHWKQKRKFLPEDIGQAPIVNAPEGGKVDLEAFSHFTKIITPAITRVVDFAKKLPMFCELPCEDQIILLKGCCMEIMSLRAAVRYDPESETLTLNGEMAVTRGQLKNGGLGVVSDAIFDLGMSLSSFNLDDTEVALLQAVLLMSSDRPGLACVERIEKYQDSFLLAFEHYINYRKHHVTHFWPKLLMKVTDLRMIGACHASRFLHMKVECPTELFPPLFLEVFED

Structure (SMILES)	Potency	outcome
Cn1cccc1C(=O)NC(=O)COC(=O)c1ccc(S(C)(=O)=O)c([N+](=O)[O-])c1	38.4 µM (active)	
CS(=O)(=O)c1ccc(C(=O)NCC(=O)NC2C3CC4CC(C3)CC2C4)cc1[N+](=O)[O-] (stereo not given)	11.3 µM (active)	
CC1CCCCN1C(=O)COC(=O)c1ccc(S(C)(=O)=O)c([N+](=O)[O-])c1 (stereo not given)	11.5 µM (active)	
C#CCNC(=O)COC(=O)c1ccc(S(C)(=O)=O)c([N+](=O)[O-])c1		inactive
Cc1nc(-c2ccc(S(C)(=O)=O)c([N+](=O)[O-])c2)sc1C(=O)NC1C2CC3CC(C2)CC1C3 (stereo not given)	4 µM (active)	
CN(C(=O)COC(=O)c1ccc(S(C)(=O)=O)c([N+](=O)[O-])c1)c1ccccc1	1.6 µM (active)	
CS(=O)(=O)c1ccc(C(=O)OCC(=O)Nc2ccc(OC(F)(F)F)cc2)cc1[N+](=O)[O-]		inactive
CC1(C)C2CCC1(C)C(NC(=O)COC(=O)c1ccc(S(C)(=O)=O)c([N+](=O)[O-])c1)C2 (stereo not given)	4.3 µM (active)	
CS(=O)(=O)c1ccc(-c2nnc(-c3ccccc3)s2)cc1[N+](=O)[O-]		inactive
CS(=O)(=O)c1ccc(C(=O)OCC(=O)N2CCc3ccccc32)cc1[N+](=O)[O-]	51.8 µM (active)	
CC(OC(=O)c1ccc(S(C)(=O)=O)c([N+](=O)[O-])c1)C(=O)NC1C2CC3CC(C2)CC1C3 (stereo not given)	1.4 µM (active)	
Cc1ccc(-c2csc(-c3ccc(S(C)(=O)=O)c([N+](=O)[O-])c3)n2)cc1	36.8 µM (active)	
CS(=O)(=O)c1ccc(C(=O)OCC(=O)N2CCCc3ccccc32)cc1[N+](=O)[O-]	2.3 µM (active)	
N#Cc1ncc(C(=O)OCC(=O)NC2C3CC4CC(C3)CC2C4)cn1 (stereo not given)		inactive
C[S+](=O)([O-])c1ccc(C(=O)OCC(=O)NC2C3CC4CC(C3)CC2C4)cc1 (stereo not given)		inactive
CCC(OC(=O)c1ccc(S(C)(=O)=O)c([N+](=O)[O-])c1)C(=O)NC1C2CC3CC(C2)CC1C3 (stereo not given)	1.1 µM (active)	
CCN1CCN(C(=O)COC(=O)c2ccc(S(C)(=O)=O)c([N+](=O)[O-])c2)CC1C (stereo not given)		inactive
CS(=O)(=O)c1ccc(C(=O)OCC(=O)N2CCN(CCC3CCCCC3)CC2)cc1[N+](=O)[O-]	7.6 µM (active)	
Cc1ccc(F)cc1NC(=O)COC(=O)c1ccc(S(C)(=O)=O)c([N+](=O)[O-])c1		inactive
CC(=O)N1CCN(C(=O)COC(=O)c2ccc([S+](C)(=O)[O-])c([N+](=O)[O-])c2)CC1		inactive
CS(=O)(=O)c1ccc(C(=O)OCC(=O)Nc2cc(C(F)(F)F)ccc2Cl)cc1[N+](=O)[O-]		inactive
CS(=O)(=O)c1ccc(C(=O)OCC(=O)NCC2CCCO2)cc1[N+](=O)[O-] (stereo not given)		inactive
C[S+](=O)([O-])c1ccc(C(=O)OCC(=O)N2CCN([S+](C)(=O)[O-])CC2)cc1[N+](=O)[O-]		inactive
CC(=O)Nc1cccc(C(=O)OCC(=O)NC(=O)C2CCCCC2)c1		inactive
CS(=O)(=O)c1ccc(C(=O)OCC(=O)N2CCC(Cc3ccccc3)CC2)cc1[N+](=O)[O-]	8.2 µM (active)	
